Compound activity as filed in PubChem.
Sampled rows, rich in hits. Any-hit rate of the full collection: about 1.5%.
PLK1 PBD inh: Plk1 (human) PBD binding inhibition; P53350; Plk1 PBD phosphopeptide binding, fluorescence polarization; inhibition, %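 (tested at about 20 µM)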; hit rate 0.13% among 97,000; AID 693; in the data active = inhibition above about 34%, passing the limit was not always enough
Smad3 FoxH1 inh: inhibitors of human Smad3 transcription factor binding; TR-FRET Smad3/Dy647-FoxH1 peptide binding, europium anti-His; AID 630; hit rate 0.29% among 88,000; inhibition, % at 25 µM; P84022;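 active = compounds that reduce the energy-transfer binding signal between the protein and its labelled peptide by more than half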;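 also: 0% = Smad3 plus labelled peptide maximal FRET and 100% = peptide-only background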
PLK1 inh: blocks human PLK1 kinase activity; P53350; recombinant PLK1 kinase, TR-FRET peptide phosphorylation; inhibition, % at 10 µM; hit rate 0.53% among 97,000;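 active = inhibition of 50% or more in the single-concentration screen; inactive = inhibition below 50%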;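 also: 0% = DMSO max control and 100% = H-89 dihydrochloride min control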
FAK blocker: FAK (human) kinase inhibition. biochemical FAK kinase activity assay. inhibition, %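 (tested at 7 µM)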. hit rate 0.84% among 97,000;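 also: 0% = DMSO and 100% = reference compound high control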
EphB4 antag: EphB4-ephrin-B2 interaction antagonism; inhibition, % at 7 µM; EphB4 LBD / TNYL-RAW-Alexa532 peptide, fluorescence polarization; hit rate 0.15% among 97,000; P54760;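 active = inhibition above the screen-wide mean inhibition plus 3 SD, cut at about 15% in these data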;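 also: 0% = DMSO wells and 100% = excess unlabeled TNYL-RAW peptide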
FAK inh conf: FAK (human) inhibition confirmed; shares compounds with FAK blocker; inhibition, % at 7 µM; AID 794; hit rate 28% among 750; FAK kinase biochemical inhibition assay
* hit, by the source's call. Rule as the data show it, unless noted: active = inhibition above about 19%; inactive = the rest.

Results for CCOC(=O)C1CCCN(C(=O)C2CCN(S(=O)(=O)c3cccs3)CC2)C1 (centres undefined) ?
PLK1 PBD inh: -1.3; Smad3 FoxH1 inh: 1.2; PLK1 inh: -10.9; FAK blocker: -0.6; EphB4 antag: 0.6

How did CCOc1ccc2nc(NS(=O)(=O)c3ccc4c(c3)n(C)c(=O)n4C)sc2c1 do in these assays?
PLK1 PBD inh: -16.8; Smad3 FoxH1 inh: -8.1; PLK1 inh: -12.6; FAK blocker: 0.8; EphB4 antag: 5.7

What do the screens show for `O=C(N/N=C/c1ccc2ccccc2c1)c1ccc(COc2ccc3c(c2)CCC3)o1`?
PLK1 PBD inh: -20.3; PLK1 inh: -11.2; FAK blocker: 33.5*; EphB4 antag: -8.4; FAK inh conf: 24.0*

What do the screens show for `CCCc1nc2sc3ccccc3c(=O)c2c(=O)n1Cc1ccco1`?
PLK1 PBD inh: -18.5; Smad3 FoxH1 inh: 1.2; PLK1 inh: -3.3; FAK blocker: 22.1*; EphB4 antag: 6.3; FAK inh conf: 6.2

How did C[N+]1(C)CCC(=C2c3ccccc3CC(=O)c3sccc32)CC1 do in these assays?
PLK1 PBD inh: -6.8; Smad3 FoxH1 inh: -12.9; PLK1 inh: -8.7; FAK blocker: 27.4*; EphB4 antag: 5.0; FAK inh conf: -0.8

What do the screens show for `CC(C)(C)c1ccc(C2(C)NC(=O)N(CC(=O)Nc3ccc4c(c3)OCO4)C2=O)cc1` (centres undefined)?
PLK1 PBD inh: 6.2; Smad3 FoxH1 inh: 1.1; PLK1 inh: -4.0; FAK blocker: -0.2; EphB4 antag: -2.1

How did Cn1c(NC(=O)C2CCCC2)cc(=O)n(C)c1=O do in these assays?
PLK1 PBD inh: 29.6; PLK1 inh: -5.5; FAK blocker: -1.5; EphB4 antag: -6.6

Results for COc1ccc(NC(=O)/C(Cl)=C(/Cl)S(=O)(=O)Cc2ccccc2)cn1 ?
PLK1 PBD inh: 4.0; Smad3 FoxH1 inh: 3.6; PLK1 inh: 1.0; FAK blocker: 2.3; EphB4 antag: -3.3

Results for CC(=O)[C@H]1[C@@H]2C(=O)N(c3cccc(Cl)c3)C(=O)[C@@H]2[C@H]2c3ccccc3C=CN21 ?
PLK1 PBD inh: -17.5; Smad3 FoxH1 inh: 10.4; PLK1 inh: 0.3; FAK blocker: 22.9*; EphB4 antag: -1.4; FAK inh conf: 5.5

Results for COCCNC(=O)C(OC(=O)CC1Sc2ccccc2NC1=O)c1ccncc1 (centres undefined) ?
PLK1 PBD inh: 23.4; Smad3 FoxH1 inh: 8.6; PLK1 inh: -3.7; FAK blocker: -1.3; EphB4 antag: -8.3

How did CCc1cc(=O)oc2cc(C)c(CN3CCCC3)c(O)c12 do in these assays?
PLK1 PBD inh: 29.2; Smad3 FoxH1 inh: 4.9; PLK1 inh: 16.9; FAK blocker: 28.5*; EphB4 antag: -5.7; FAK inh conf: 1.6

How did c1nc(N2CCOCC2)c2c3c(sc2n1)CCCC3 do in these assays?
PLK1 PBD inh: -13.7; Smad3 FoxH1 inh: -9.2; PLK1 inh: -12.0; FAK blocker: 28.3*; EphB4 antag: 7.3; FAK inh conf: -1.0

How did CN1C(=O)c2cccc3c(S(=O)(=O)NCc4ccco4)ccc1c23 do in these assays?
PLK1 PBD inh: 11.7; Smad3 FoxH1 inh: 5.7; PLK1 inh: -11.5; FAK blocker: 36.2*; EphB4 antag: -2.8; FAK inh conf: 21.2*

Results for O=C(c1ccco1)[C@@H]1[C@@H]2C(=O)N(c3ccc(F)cc3)C(=O)[C@@H]2C2c3ccccc3C=CN21 (some centres undefined) ?
PLK1 PBD inh: 9.3; Smad3 FoxH1 inh: 12.8; PLK1 inh: -7.6; FAK blocker: 34.6*; EphB4 antag: 10.7; FAK inh conf: 6.7

Results for Cc1n[nH]c(C)c1-c1nc2ccccc2[nH]1 ?
PLK1 PBD inh: -4.1; Smad3 FoxH1 inh: -4.1; PLK1 inh: 2.4; FAK blocker: 24.2*; EphB4 antag: 2.4; FAK inh conf: 5.6

What do the screens show for `O=C(O)CCCc1nc2ccccc2s1`?
PLK1 PBD inh: 8.7; Smad3 FoxH1 inh: 13.7; PLK1 inh: -6.4; FAK blocker: -0.4; EphB4 antag: 4.5

Results for COc1ccc(CCn2c(=S)[nH]c3cc(C(=O)NCc4ccco4)ccc3c2=O)cc1OC ?
PLK1 PBD inh: -10.9; Smad3 FoxH1 inh: 15.7; PLK1 inh: -11.6; FAK blocker: 35.2*; EphB4 antag: 7.2; FAK inh conf: 11.6

Results for COc1ccc(/C=C(/C#N)c2cccnc2)cc1OC ?
Smad3 FoxH1 inh: 3.8

Results for O=C(Nc1ccccc1N1CCCCC1)c1ccco1 ?
PLK1 PBD inh: 5.1; Smad3 FoxH1 inh: -1.7; PLK1 inh: -6.3; FAK blocker: 23.7*; EphB4 antag: 5.4; FAK inh conf: 9.1
